{"source": "PubChem BioAssay AID1445", "about": "(SRMLSC, 2008)", "note": "In all, about 220,000 compounds went through this assay and about 910 (0.41%) were called active.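 Rule for the calls: active = primary inhibition above the hit cutoff, then over 50% inhibition at one or more dose response concentrations (cut at about 23% in these data, passing the limit was not always enough); inconclusive = conflicting primary data, or primary hits not chosen for dose response; inactive = low primary inhibition, or under 50% at every dose.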 Only a selection was taken, and actives are over-represented in it overall. Entries with a potency or affinity are not part of this list."}
{"target": "Aminopeptidase N (Plasmodium falciparum (isolate 3D7)) (UniProt O96935)", "sequence (O96935 whole entry, looked up)": "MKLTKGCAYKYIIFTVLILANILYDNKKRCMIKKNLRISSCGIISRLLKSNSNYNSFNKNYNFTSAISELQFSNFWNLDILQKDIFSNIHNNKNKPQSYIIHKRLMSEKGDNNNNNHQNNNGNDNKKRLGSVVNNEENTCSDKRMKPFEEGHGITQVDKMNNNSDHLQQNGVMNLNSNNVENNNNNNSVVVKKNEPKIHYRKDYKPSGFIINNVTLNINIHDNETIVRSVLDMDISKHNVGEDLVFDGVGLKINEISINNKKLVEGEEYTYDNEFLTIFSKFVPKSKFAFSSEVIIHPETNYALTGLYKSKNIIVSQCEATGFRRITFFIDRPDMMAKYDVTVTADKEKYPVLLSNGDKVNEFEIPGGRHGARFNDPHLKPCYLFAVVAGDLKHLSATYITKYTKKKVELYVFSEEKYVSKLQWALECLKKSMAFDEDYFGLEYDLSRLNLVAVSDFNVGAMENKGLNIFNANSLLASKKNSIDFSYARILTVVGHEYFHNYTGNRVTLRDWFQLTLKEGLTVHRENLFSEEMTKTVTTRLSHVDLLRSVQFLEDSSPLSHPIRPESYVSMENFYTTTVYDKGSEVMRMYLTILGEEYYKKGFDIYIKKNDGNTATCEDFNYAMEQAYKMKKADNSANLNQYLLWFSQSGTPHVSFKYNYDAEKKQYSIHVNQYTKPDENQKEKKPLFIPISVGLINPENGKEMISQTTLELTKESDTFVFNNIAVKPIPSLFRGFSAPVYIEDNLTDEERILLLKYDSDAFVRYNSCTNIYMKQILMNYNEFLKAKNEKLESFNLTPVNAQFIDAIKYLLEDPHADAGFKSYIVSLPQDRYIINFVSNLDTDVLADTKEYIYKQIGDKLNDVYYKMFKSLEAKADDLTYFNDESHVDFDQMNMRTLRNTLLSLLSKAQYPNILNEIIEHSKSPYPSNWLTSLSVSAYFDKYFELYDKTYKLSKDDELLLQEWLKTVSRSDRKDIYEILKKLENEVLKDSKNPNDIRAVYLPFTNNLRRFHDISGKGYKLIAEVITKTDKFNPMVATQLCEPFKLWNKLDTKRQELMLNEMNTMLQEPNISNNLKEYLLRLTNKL", "test": "P. falciparum M1AAP inhibitors, biochemical, fluorogenic H-Leu-NHMec substrate, 1536-well (AID 1445);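 note: plate controls were DMSO full reaction for no effect and no enzyme background for full effect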", "settings": "recombinant M1AAP, H-Leu-NHMec fluorogenic kinetic assay; at 30 µM, active compounds read high unless noted"}
{"smiles": "O=C1CCCc2c1nc(-c1ccc(F)cc1)n2O", "inhibition": "0.92% (inactive)"}
{"smiles": "Cc1ccc(NC(=O)Nc2cccs2)cc1", "inhibition": "9.98% (inactive)"}
{"smiles": "CCC(C)Sc1nc2c(c(=O)n1C)SC(C)C2", "note": "(stereo not given)", "inhibition": "23.5% (active)"}
{"smiles": "COc1ccc(NC(=S)NCc2ccccn2)cc1OC", "inhibition": "10.7% (inactive)"}
{"smiles": "CN(c1ccccc1C(=O)Nc1ccc(F)c(F)c1)S(C)(=O)=O", "inhibition": "0.14% (inactive)"}
{"smiles": "COc1ccc(OC)c(-n2c(SCC(=O)NCc3ccco3)nnc2-c2c[nH]c3ccccc23)c1", "inhibition": "24.5% (active)"}
{"smiles": "NC(CC(=O)O)c1ccc(F)cc1", "note": "(stereo not given)", "inhibition": "0.38% (inactive)"}
{"smiles": "COc1ccc(/C=C/C(=O)NCc2cnn(C)c2C)cc1COc1ccc(Br)cc1", "inhibition": "-0.2% (inactive)"}
{"smiles": "CCc1ccc2[nH]c(=O)c(CN(CCN(CC)CC)C(=O)NC3CCCCC3)cc2c1", "inhibition": "6.76% (inactive)"}
{"smiles": "C[C@@H]1Cc2c(O)c(O)cc(O)c2C(=O)O1", "inhibition": "-2.7% (inactive)"}
{"smiles": "CC(=O)N1C(=O)/C(=C2\\SC(=S)N(c3c(C)n(C)n(-c4ccccc4)c3=O)C2=O)c2ccccc21", "inhibition": "9.72% (inactive)"}
{"smiles": "O=C(COc1cccc2cccnc12)Nc1ccccc1", "inhibition": "-0.06% (inactive)"}
{"smiles": "CCC(=O)NCc1cc(-c2nn(C)c(=O)c3ccccc23)ccc1C", "inhibition": "3.73% (inactive)"}
{"smiles": "COc1ccc2cc3cc(C(=O)NCCCN4CCOCC4)oc3nc2c1", "inhibition": "18.2% (inactive)"}
{"smiles": "CC1(C)CC(=O)C(C=Nc2ccccc2)=C(O)C1", "inhibition": "2.69% (inactive)"}
{"smiles": "CC(=O)c1cc(CN2C(=O)CCC2=O)cs1", "inhibition": "-1.15% (inactive)"}
{"smiles": "O=C(O)CN1C(=O)/C(=C\\c2cn(CC(=O)N3CCOCC3)c3ccccc23)SC1=S", "inhibition": "21.1% (inactive)"}
{"smiles": "O=C(NC1CCCC1)C(c1ccccc1F)N(C(=O)c1ccco1)C1CCCC1", "note": "(stereo not given)", "inhibition": "25% (active)"}
{"smiles": "COc1ccc(C(=O)NC2CCN(C(=S)NCc3ccco3)CC2)cc1", "inhibition": "4.73% (inactive)"}
{"smiles": "COC(=O)CC(N)c1ccc(Br)cc1", "note": "(stereo not given)", "inhibition": "3.11% (inactive)"}
{"smiles": "COc1ccccc1/C=C1\\SC(=S)N(N2C(=O)CCCC2=O)C1=O", "inhibition": "3% (inactive)"}
{"smiles": "Cc1cccc2c1Sc1ccccc1CC2=O", "inhibition": "7.62% (inactive)"}
{"smiles": "CN(C1CCCCC1)S(=O)(=O)c1ccccc1", "inhibition": "-1.57% (inactive)"}
{"smiles": "Cn1nc(-c2ccc(Cl)cc2)cc1NC(=O)CCCC(=O)O", "inhibition": "-1.87% (inactive)"}
{"smiles": "NS(=O)(=O)c1ccc(CCNC(=O)COC(=O)CCc2ccccc2)cc1", "inhibition": "-2% (inactive)"}
